Sampled rows, rich in hits. Any-hit rate of the full collection: about 7%.
ADAM17 inh: inhibits human ADAM17 | recombinant ADAM17, EDANS/DABCYL FRET peptide cleavage | inhibition, % at 6.95 µM | 370,000 compounds, 0.83% hits | AID 720648;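 active = inhibition above the mean of compounds lying between control limits plus 3 SD, set per campaign, cut at about 8.5% in these data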;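 note: 0% = DMSO-only wells as the low control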
ADAM10 inh: inhibitors of human ADAM10. O14672. recombinant ADAM10, EDANS/DABCYL FRET peptide cleavage, 3 h. inhibition, % at 7 µM. 370,000 compounds, 0.62% hits. AID 720582;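 active = inhibition above a per-campaign cutoff equal to the mean of compounds falling between control-based bounds plus 3 SD, cut at about 20% in these data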;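 note: 0% = DMSO wells while the 100% control is not disclosed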
Target sequence (O14672 214-748 limits assumed): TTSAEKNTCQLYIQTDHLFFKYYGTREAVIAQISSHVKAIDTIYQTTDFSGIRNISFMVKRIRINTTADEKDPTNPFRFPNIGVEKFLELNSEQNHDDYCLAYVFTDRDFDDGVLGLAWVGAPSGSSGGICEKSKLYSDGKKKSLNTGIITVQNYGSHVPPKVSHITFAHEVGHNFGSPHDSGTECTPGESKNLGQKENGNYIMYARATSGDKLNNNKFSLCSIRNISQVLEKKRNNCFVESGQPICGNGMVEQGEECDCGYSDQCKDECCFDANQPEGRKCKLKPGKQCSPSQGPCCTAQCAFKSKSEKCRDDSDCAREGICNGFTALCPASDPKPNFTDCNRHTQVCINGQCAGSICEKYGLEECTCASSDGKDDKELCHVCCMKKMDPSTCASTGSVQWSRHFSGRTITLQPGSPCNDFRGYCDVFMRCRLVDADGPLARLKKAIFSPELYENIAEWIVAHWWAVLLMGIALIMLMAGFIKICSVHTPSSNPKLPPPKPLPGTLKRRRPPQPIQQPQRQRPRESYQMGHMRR
rCAG RNA binder: molecules binding r(CAG) RNA repeats | r(CAG) RNA repeat, TO-PRO-1 dye displacement fluorescence | 370,000 compounds, 1.3% hits | AID 651821 | inhibition, % at 3 µM;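 active = inhibition above the plate cutoff, the mean of all test compounds on that plate plus 3 SD, cut at about 35% in these data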;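 note: 0% = DMSO alone and 100% = 100 µM mitoxantrone as full dye displacement; higher means more dye released from RNA so lower well fluorescence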
AHR activator: activators of human aryl hydrocarbon receptor; AHR-responsive luciferase reporter cells, luminescence; activation, % at 5 µM; 320,000 compounds, 2.5% hits; AID 2796; in the data active = activation above about 47%;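 note: 0% = vehicle wells and 100% = reference agonist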
KLK7 zymogen act: activators of human kallikrein-7 zymogen | P49862 | purified proKLK7, EDANS-DABCYL substrate fluorescence; 100% is mature enzyme control, 0% vehicle | activation, % at 7 µM | 370,000 compounds, 0.9% hits;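 active = activation above the mean of all tested compounds plus 3 SD, computed per campaign excluding outliers beyond control limits, cut at about 13% in these data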
GRIN3A LBD mod: modulates the human NR3A ligand-binding domain. NR3A LBD differential scanning fluorimetry, Tm shift; 0% = protein alone, 100% = glycine-bound protein. Tm shift relative to glycine control, % at 25 µM. 340,000 compounds, 2.5% hits. AID 1259313;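 active = melting temperature shift of at least 10% of the positive control shift, at one fixed dose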
* = called active by the depositor; i = inactive; nt = not tested or not shown; ! = not active in a repeat.

SMILES | ADAM17 inh | ADAM10 inh | rCAG RNA binder | AHR activator | KLK7 zymogen act | GRIN3A LBD mod
Cc1cccc(OC[C@@H](O)CN2CCC(C(O)(c3ccccc3)c3ccccc3)CC2)c1 | 1 | -7 | 2 | nt | 0 | nt
CCOC(=O)c1cccc(NC(=O)CN(C)S(=O)(=O)c2cc(OC)ccc2OC)c1 | -1 | -3 | 2 | nt | -1 | nt
CCOCCCNC(=O)c1cc2c(=O)n3cccc(C)c3nc2n1C | -47 | -189 | 1 | -7 | 1 | 0
COc1ccc(-c2cccc(NS(=O)(=O)c3cc([N+](=O)[O-])c(C)c([N+](=O)[O-])c3)c2)nn1 | 0 | 2 | 57* | 0 | 1 | -1
O/N=C(\c1ccc(Cl)cc1)c1ncc(C(F)(F)F)cc1Cl | 4 | 15 | -1 | 79* | 0 | -4
O=C(Nc1ccc(F)cc1)OCc1cn(Cc2ccc(F)cc2F)nn1 | -1 | 5 | -1 | nt | 0 | nt
COc1cccc(C(=O)NC(=O)Nc2cc(C)[nH]n2)c1 | -2 | 4 | 2 | 51* | 0 | 0
C#CCOCCOCCOCCNc1nc(N2CCN(C(=O)CCCCCCCCCCNC(=O)Cn3cc(CCCCCN)nn3)CC2)nc(N2CCN(C(=O)CCCCCCCCCCNC(=O)[C@H]([C@@H](C)CC)n3cc(CCCCCN)nn3)CC2)n1 | nt | nt | nt | -2 | nt | 28*
CCOc1ccc(N(CC(=O)Nc2c(C)n(C)n(-c3ccccc3)c2=O)S(=O)(=O)c2ccc3c(c2)N(C(=O)C2CCC2)CC3)cc1 | 3 | 5 | 8 | nt | 0 | nt
CCC1CCCCN1CCCNC(=O)CCC(=O)N1CC(C)Oc2ccccc21 (stereo not given) | 0 | -17 | 2 | 2 | 0 | 0
N#Cc1c(-c2ccccc2)nc(SCC(=O)N2c3ccccc3Sc3ccccc32)[nH]c1=O | 0 | 15 | 89* | 2 | 0 | -8
Cc1ccccc1C(=O)NC(=S)Nc1ccccc1N1CCCC1 | 2 | -2 | 3 | 50* | 0 | 5
O=C(Cn1c(C(F)(F)F)nc2ccccc21)N=Nc1c(O)[nH]c2ccc(Br)cc12 | -1 | -3 | 2 | 19 | 0 | 10*
O=C(/C=C/c1cccs1)Nc1cccc(NC(=O)/C=C/c2cccs2)n1 | -2 | -16 | 19 | 25 | -93 | 24*
COc1ccc(-c2c(-c3cc(OC)cc(OC)c3)n(C)c3ccc(-c4ccc(OC)cc4F)cc23)cc1 | -11 | -21 | 4 | 4 | 0 | 1
c1ccc2c(c1)Nc1cc3ccccc3cc1S2 | -11 | -27 | 7 | 60* | 0 | 1
NC(=O)CC1Nc2cccc3cccc(c23)NC1=O (stereo not given) | -8 | -32 | 6 | 51* | -1 | -2
CC(=O)c1cccc(NC(=O)Nc2cnn(Cc3ccc(Cl)cc3Cl)c2)c1 | 7 | 8 | 9 | 17 | 0 | 14*
O=[N+]([O-])c1cc(-c2n[nH]c(-c3ccccc3)n2)cc([N+](=O)[O-])c1 | -4 | 5 | 4 | 40 | 0 | 27*
c1cncc(-c2nc(NCCCn3ccnc3)c3ccccc3n2)c1 | -3 | -6 | -3 | 75* | 0 | -1
COc1cc(O)c(C(=O)O)c(CCc2ccccc2)c1 | 0 | 3 | 8 | nt | 1 | 0
CN(C)CCCNCCCNC(=O)c1ccco1 | -2 | -6 | 2 | 1 | -1 | 11*!
O=C(NCc1csc2ccccc12)Nc1cc(Cl)cc(Cl)c1 | 1 | -2 | 4 | -1 | 0 | 21*
COc1ccc2c(c1)-c1ccccc1S(=O)(=O)N(C)C2 | 0 | 8 | 1 | nt | 0 | -2
C=CCn1c(SCC(=O)c2ccc(O)c(O)c2)nnc1-c1ccc(C)cc1 | 0 | 1 | 12 | 0 | 0 | 0
SMILES | ADAM17 inh | ADAM10 inh | rCAG RNA binder | AHR activator | KLK7 zymogen act | GRIN3A LBD mod
CCC(C(=O)Nc1ccc(OC)c(Cl)c1)c1ccccc1 (stereo not given) | 7 | 16 | 4 | 0 | 1 | -7
Nc1nc2nc(-c3ccccc3)cc(=O)n2[nH]1 | -7 | -20 | 0 | 2 | 0 | 0
Cn1nnnc1Sc1ncnc2scc(-c3ccc([N+](=O)[O-])cc3)c12 | -2 | 10 | 1 | 0 | 0 | 13*
Cn1c2ccccc2c2cc(C(=O)N3CCN(CCO)CC3)sc21 | -10 | -40 | -1 | 68* | -1 | 2
Cc1cccc(C(=O)Nc2cc(Cl)ccc2-n2cncn2)c1[N+](=O)[O-] | -2 | -5 | 4 | 14 | 1 | 1
O=C(Nc1cccc(S(=O)(=O)NC2=NCCCCC2)c1)c1ccc(Cl)cc1 | -4 | -7 | -1 | nt | 1 | 2
Cc1ccc(S(=O)(=O)N2CCN(C(=O)COC(=O)CNC(=O)c3ccc(Cl)cc3Cl)CC2)cc1 | 0 | -2 | -3 | 2 | -1 | 1
CCN(CC)CCn1c(=O)n(-c2ccc(Cl)cc2)c(=O)c2c3c(sc21)CN(C)CC3 | -10 | -48 | -13 | 90* | 0 | 3
N#CC1=C(N)Oc2c(ccc3ccccc23)C1c1ccsc1 (stereo not given) | -12 | -25 | 22 | 59* | -10 | -10
O=C(Nc1ccc([N+](=O)[O-])cc1)C(Cc1ccccc1)N1C(=O)c2cccc3cccc(c23)C1=O (stereo not given) | 0 | -1 | 6 | 34 | -1 | 11*
CN(CC(=O)Nc1ccc(Cl)c(Cl)c1)C(=O)c1cccc2cccnc12 | -8 | -6 | 2 | 9 | 0 | 0
CCC(C)n1c(=N)c(C#N)cc2c(=O)n3cc(C)ccc3nc21 (stereo not given) | -77 | -212 | -8 | -1 | 3 | 5
C/C(CC(=O)Nc1ccc(Cl)c(C(F)(F)F)c1)=N\NC(=O)c1cc2ccccc2cc1O | -5 | -6 | 51* | 3 | -1 | 30*
O=c1[nH]c(CSc2ncccn2)nc2c1cnn2-c1ccccc1 | -3 | -6 | 5 | 119* | 0 | -1
COc1ccc(CN2CCNC(=O)C2CC(=O)NCc2csc(C(C)C)n2)c(OC)c1 (stereo not given) | -3 | -5 | -5 | 47* | -1 | -1
CCCCN(CCCC)Cc1cc(=O)oc2cc(C)c(Cl)cc12 | -8 | -21 | 6 | nt | 0 | nt
Cc1ccc(NCC(=O)N/N=C/c2ccc(-c3cccc(C(F)(F)F)c3)o2)cc1 | 2 | -6 | 10 | 20 | -4 | 25*
COc1ccc(Cc2nnc(SCC(=O)NC3CCCC3)o2)cc1 | -2 | 6 | -4 | 2 | 0 | 19*
COc1ccc2c3n([n+]([O-])c2c1)CCN=C3c1ccc(C)cc1 | -5 | -7 | 3 | 29 | 1 | 2
O=C(Nc1ccc(Oc2ncnc3cc(Cl)ccc23)nc1)Nc1cccc(C(F)(F)F)c1 | 0 | 8 | -1 | -1 | 1 | 98*

Assay outcomes deposited in PubChem by several laboratories.
